Test results: the supplement of paper PMC11732987, “Enantioselective OTUD7B fragment discovery through chemoproteomics screening and high-throughput optimisation” (Communications Chemistry, 2025)

Columns and labels:
Assay in all cases: log2 ratio of Biotin-Ahx-Ub-VS probe labelling (fragment/DMSO); higher = less target engagement (more negative = stronger competition), active = hit call of the paper (q ≤ 0.05, log2 ratio ≤ -1)
Conditions in all cases: compound concentration: 200 uM; treatment time: 3 h
[1] = molecular target: T1, USP19 (UniProt O94966)
T1 sequence (whole entry): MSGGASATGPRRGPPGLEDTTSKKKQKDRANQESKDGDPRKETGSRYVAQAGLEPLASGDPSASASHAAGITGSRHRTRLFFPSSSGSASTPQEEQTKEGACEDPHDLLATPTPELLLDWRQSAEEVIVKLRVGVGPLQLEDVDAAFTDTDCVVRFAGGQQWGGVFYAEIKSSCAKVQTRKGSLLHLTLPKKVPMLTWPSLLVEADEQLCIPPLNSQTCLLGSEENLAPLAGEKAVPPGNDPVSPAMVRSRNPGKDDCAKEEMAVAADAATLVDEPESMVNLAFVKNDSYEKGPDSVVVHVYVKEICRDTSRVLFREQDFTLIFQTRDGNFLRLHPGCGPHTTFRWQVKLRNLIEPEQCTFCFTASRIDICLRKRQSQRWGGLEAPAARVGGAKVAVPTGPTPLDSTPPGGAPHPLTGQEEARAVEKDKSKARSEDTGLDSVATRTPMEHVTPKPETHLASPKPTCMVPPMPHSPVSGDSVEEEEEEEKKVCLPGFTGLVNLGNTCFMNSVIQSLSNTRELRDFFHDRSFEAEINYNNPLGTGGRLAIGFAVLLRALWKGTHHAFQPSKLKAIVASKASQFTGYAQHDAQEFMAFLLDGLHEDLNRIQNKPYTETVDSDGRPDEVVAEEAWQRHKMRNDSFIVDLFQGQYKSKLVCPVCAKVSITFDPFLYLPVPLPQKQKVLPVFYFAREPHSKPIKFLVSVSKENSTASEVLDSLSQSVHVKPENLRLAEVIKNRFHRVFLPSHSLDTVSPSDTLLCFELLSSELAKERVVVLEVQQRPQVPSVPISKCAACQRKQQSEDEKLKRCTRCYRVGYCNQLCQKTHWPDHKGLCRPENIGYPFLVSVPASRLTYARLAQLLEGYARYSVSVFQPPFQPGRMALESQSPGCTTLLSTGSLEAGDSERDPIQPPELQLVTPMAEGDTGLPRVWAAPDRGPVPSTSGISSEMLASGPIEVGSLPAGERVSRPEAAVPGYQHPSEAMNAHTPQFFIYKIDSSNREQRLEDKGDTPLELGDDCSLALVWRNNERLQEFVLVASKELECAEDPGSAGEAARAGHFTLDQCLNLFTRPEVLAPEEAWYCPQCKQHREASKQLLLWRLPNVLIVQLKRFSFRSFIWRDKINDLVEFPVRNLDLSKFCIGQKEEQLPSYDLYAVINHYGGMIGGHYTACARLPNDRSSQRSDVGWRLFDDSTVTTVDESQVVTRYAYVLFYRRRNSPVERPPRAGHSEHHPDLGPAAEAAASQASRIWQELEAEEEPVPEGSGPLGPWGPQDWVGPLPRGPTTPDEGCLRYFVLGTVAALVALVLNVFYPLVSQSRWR
Summary of the method: (§1)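 Average log2 ratios of fragment over vehicle were obtained by unpaired t-test from global-median-normalised Spectronaut label-free quantities. Proteins with ≥2 unique peptides were included. HEK293T lysate (495 µg per sample) was treated in triplicate with fragment at 200 µM or vehicle for 3 h, then with Biotin-Ahx-Ub-VS at 0.5 µM final for 1 h, and labelled DUBs were NeutrAvidin-enriched and run by diaPASEF LC-MS/MS.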

[2] = molecular target: T2, USP22 (UniProt Q9UPT9)
T2 sequence (whole entry): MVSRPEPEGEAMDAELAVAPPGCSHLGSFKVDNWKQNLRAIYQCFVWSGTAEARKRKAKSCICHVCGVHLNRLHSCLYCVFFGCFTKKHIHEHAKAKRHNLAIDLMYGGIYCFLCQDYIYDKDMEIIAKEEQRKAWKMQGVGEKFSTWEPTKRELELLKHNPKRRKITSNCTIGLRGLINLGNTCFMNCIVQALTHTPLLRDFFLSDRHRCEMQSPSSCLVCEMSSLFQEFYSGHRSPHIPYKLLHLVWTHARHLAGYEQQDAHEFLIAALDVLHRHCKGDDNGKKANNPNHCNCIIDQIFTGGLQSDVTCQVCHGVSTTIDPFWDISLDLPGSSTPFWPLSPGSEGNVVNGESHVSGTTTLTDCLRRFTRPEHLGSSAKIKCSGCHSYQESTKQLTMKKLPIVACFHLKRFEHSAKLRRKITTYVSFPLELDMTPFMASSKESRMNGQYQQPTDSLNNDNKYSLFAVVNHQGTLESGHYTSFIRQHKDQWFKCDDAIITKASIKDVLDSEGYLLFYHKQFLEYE
Summary of the method: as §1

[3] = molecular target: USP24 (UniProt Q9UPU5)
Sequence of USP24 (Q9UPU5 whole entry): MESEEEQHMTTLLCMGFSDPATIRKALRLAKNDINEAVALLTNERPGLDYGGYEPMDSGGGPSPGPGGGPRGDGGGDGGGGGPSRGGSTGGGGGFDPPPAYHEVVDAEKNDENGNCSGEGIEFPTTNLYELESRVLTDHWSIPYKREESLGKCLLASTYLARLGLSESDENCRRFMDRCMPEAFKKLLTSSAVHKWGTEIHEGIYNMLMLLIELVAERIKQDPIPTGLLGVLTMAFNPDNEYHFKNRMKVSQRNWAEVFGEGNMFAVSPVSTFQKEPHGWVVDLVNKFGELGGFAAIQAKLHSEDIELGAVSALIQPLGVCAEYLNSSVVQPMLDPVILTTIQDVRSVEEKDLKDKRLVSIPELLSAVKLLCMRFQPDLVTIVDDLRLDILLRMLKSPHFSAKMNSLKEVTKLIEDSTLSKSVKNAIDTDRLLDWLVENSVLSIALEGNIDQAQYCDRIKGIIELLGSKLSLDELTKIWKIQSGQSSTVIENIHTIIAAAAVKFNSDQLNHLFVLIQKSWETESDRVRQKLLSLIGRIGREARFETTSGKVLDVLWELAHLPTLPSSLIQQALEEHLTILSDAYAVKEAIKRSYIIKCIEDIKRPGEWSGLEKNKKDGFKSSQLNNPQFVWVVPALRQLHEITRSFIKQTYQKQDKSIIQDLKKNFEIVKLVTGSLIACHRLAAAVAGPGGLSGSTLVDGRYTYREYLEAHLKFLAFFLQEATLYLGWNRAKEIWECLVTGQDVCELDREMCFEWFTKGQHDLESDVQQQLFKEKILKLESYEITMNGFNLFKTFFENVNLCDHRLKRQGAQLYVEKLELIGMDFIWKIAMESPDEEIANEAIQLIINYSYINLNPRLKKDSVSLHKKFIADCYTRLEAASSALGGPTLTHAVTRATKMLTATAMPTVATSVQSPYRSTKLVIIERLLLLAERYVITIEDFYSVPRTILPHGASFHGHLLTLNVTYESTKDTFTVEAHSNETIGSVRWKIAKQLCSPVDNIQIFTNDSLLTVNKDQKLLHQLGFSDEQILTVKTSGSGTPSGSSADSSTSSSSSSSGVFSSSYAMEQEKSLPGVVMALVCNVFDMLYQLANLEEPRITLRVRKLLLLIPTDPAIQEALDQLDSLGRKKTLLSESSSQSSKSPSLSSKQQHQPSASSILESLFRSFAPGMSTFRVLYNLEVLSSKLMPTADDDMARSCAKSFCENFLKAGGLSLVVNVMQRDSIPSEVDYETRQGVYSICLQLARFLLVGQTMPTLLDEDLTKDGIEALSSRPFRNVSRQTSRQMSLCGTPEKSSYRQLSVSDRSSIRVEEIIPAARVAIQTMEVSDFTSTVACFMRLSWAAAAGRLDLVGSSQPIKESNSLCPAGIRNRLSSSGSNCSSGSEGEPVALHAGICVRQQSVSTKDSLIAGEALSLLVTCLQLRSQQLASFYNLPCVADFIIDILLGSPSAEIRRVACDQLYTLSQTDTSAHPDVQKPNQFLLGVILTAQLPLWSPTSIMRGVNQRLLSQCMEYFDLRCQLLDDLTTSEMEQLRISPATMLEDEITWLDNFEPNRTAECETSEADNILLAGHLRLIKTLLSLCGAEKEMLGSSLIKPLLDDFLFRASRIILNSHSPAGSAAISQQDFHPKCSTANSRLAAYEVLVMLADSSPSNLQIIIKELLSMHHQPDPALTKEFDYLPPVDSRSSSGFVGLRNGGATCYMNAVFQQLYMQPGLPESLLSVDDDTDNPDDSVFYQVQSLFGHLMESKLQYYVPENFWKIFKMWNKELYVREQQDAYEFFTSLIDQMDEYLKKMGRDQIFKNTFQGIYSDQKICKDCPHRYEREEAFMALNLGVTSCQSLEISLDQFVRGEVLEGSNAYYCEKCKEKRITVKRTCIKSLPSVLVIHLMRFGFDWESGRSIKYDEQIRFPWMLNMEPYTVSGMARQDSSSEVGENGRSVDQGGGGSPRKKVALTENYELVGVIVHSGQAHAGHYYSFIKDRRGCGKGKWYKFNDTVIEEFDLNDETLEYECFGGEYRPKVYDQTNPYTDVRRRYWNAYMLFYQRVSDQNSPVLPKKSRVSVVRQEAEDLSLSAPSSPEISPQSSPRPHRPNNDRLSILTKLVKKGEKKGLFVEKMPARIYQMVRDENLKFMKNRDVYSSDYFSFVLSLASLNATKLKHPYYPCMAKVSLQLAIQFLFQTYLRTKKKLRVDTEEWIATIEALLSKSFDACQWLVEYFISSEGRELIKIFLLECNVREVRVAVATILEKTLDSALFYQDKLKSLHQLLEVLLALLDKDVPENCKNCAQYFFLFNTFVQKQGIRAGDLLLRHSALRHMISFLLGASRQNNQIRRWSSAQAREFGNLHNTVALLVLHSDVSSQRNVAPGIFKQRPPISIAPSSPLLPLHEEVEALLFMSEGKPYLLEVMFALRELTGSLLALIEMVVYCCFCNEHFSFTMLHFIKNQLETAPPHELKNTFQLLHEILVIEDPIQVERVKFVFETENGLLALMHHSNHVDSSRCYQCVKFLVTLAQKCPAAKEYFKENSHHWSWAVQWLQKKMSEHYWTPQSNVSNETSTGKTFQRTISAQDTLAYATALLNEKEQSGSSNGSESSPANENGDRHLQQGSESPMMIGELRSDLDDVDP
Summary of the method: as §1

[4] = molecular target: T3, USP25 (UniProt Q9UHP3)
T3 sequence (whole entry): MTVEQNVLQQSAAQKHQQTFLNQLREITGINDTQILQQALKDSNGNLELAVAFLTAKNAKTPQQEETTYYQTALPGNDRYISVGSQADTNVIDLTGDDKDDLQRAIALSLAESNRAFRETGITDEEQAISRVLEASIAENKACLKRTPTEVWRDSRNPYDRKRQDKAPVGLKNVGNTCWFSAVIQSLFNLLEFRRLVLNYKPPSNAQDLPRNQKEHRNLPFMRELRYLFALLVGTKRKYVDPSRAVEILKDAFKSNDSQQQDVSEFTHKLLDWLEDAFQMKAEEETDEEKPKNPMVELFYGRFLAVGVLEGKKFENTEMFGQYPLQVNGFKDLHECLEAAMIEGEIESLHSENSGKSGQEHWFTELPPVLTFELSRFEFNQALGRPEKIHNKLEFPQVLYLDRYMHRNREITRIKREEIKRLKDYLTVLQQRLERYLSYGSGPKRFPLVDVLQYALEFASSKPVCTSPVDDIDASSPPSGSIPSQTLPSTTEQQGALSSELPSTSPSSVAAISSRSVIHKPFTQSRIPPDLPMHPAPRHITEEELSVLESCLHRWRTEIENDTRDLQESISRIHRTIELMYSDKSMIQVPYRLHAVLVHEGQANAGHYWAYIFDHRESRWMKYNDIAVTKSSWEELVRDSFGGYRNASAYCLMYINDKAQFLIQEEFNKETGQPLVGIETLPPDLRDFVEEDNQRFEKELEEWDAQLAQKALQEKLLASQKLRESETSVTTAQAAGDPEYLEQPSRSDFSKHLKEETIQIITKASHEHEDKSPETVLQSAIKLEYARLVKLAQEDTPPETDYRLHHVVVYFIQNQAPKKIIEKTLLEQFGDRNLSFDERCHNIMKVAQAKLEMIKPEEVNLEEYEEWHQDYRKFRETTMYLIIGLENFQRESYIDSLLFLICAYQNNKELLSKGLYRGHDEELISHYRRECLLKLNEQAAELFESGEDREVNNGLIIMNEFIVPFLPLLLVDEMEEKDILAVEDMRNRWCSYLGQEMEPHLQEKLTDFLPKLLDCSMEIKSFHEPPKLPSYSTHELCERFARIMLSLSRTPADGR
Summary of the method: as §1

[5] = molecular target: T4, USP28 (UniProt Q96RU2)
T4 sequence (whole entry): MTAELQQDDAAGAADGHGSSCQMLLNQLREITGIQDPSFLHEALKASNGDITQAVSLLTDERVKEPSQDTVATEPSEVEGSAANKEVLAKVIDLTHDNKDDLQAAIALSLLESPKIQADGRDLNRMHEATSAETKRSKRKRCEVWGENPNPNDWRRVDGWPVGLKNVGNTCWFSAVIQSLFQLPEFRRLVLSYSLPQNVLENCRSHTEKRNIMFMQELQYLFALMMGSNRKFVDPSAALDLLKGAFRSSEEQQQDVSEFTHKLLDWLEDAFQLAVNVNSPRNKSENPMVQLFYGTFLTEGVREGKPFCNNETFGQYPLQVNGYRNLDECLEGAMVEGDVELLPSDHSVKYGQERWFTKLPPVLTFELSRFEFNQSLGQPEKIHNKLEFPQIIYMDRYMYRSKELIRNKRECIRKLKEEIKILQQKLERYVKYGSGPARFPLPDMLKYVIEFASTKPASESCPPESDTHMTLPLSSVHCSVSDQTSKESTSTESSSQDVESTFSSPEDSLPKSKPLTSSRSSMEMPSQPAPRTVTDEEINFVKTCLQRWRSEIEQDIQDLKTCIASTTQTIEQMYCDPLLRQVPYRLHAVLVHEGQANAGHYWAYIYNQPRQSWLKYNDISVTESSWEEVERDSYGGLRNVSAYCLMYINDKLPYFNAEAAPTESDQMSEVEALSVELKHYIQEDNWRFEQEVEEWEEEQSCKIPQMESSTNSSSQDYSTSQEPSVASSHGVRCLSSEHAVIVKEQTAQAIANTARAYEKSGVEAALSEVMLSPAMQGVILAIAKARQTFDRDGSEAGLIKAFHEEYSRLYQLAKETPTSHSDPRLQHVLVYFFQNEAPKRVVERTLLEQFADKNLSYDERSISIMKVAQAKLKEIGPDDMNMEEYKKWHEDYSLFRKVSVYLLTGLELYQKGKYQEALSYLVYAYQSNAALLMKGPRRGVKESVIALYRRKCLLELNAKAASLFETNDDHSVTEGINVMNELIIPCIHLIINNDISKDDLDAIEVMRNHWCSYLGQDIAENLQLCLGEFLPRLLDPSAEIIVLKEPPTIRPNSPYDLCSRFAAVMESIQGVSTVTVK
Summary of the method: as §1

Measured: log2 ratio of Biotin-Ahx-Ub-VS probe labelling

Cl.O=C(CCl)NCCc1ncc(F)cc1F
inactive: [1] -0.108 | [2] -0.0071 | [3] -0.335 | [4] -0.361 | [5] -0.502
